This passage reports efficacy and outcome results from PubChem BioAssay (NCATS).

For some assays here: Potency and affinity values are given separately. The source made the active and inactive calls. A call without a number means that no potency is given here. How the calls were made is not given here.

For the first test the following is noted: Ebola virus entry assay, green fluorescence channel.
Turning to `CNCc1ccccc1`, the efficacy was -19.2% (inactive).
Still for that read-out and setting: in the case of `C[N+]1(C)[C@@H]2CC(OC(=O)[C@H](CO)c3ccccc3)C[C@H]1[C@@H]1O[C@@H]12` (stereo not given in full) it was 12.9% (inactive); in that of `COC(=O)c1cc(Cl)c(NC(C)=O)cc1OC`, -16.3% (inactive).
On the same count and under the same terms, in the case of `CC(COc1ccccc1)NN` (stereo not given) it was -13% (inactive).
Still for that read-out and setting: in the case of `CCCCOC(=O)c1ccc(O)cc1` it was -26.2% (inactive).
`CCCCCCOc1ccccc1C(N)=O`: the efficacy was -13.5% (inactive).
On the same count and under the same terms, under `COC(=O)c1cccnc1` stands 12.2% (inactive); under `CC(C)(Oc1ccc(C2CC2(Cl)Cl)cc1)C(=O)O` (stereo not given), 16.1% (inactive); under `O=C(OOC(=O)c1ccccc1)c1ccccc1`, -19.5% (inactive).
Same read-out and setting: in the case of `CCCCCCNC(=O)n1cc(F)c(=O)[nH]c1=O` it was -33.6% (inactive); in that of `Cc1onc(-c2c(Cl)cccc2Cl)c1C(=O)Cl`, -15.7% (inactive); in that of `NS(=O)(=O)c1ccc(NC(=O)CCC(=O)O)cc1`, 9.25% (inactive).
The same measure, in the same setting: in the case of `NCCCNCCSP(=O)(O)O` it was 18% (inactive); in that of `CCN1CCC[C@H]1CNC(=O)c1cc(S(N)(=O)=O)ccc1OC`, -21.3% (inactive).
With `C=CCn1c(=O)n([C@@H]2O[C@H](CO)[C@@H](O)[C@H]2O)c2nc(N)[nH]c(=O)c21`, the efficacy was -17.7% (inactive).
On the same count and under the same terms, in the case of `O=S(=O)(O)c1cc(I)c(O)c2ncccc12` it was 29.1% (inactive); in that of `CC(CCc1ccc2c(c1)OCO2)NN` (stereo not given), 17.5% (inactive).
Same read-out and setting: under `COC(=O)C1=C(C)NC(C)=C(C(=O)OCCc2ccc(N3CCN(C(c4ccccc4)c4ccccc4)CC3)cc2)C1c1cccc([N+](=O)[O-])c1` (stereo not given) stands -12.1% (inactive).
Still for that read-out and setting: in the case of `N=C(N)N` it was 19.5% (inactive); in that of `O=C(O)CN1C(=O)c2cccc3cccc(c23)C1=O`, 11.9% (inactive); in that of `Cc1c[nH]c2ccccc12`, -29.9% (inactive).
On to `CC(C)=CCC/C(C)=C/CC/C(C)=C/CCC(=O)OC/C=C(\C)CCC=C(C)C`, for which the efficacy is 10.8% (inactive).
The same measure, in the same setting: in the case of `O=C1CC(c2ccc(Cl)cc2)CC(=O)N1` it was -27.6% (inactive); in that of `CCCCCC[C@@H](CCC)C(=O)O`, 13.6% (inactive); in that of `CC(=O)CC/C=C(\C)CC/C=C(\C)CC/C=C(\C)CCC=C(C)C`, -14.5% (inactive).
Same read-out and setting: in the case of `COc1ccc(-c2ccc3cc(C(=O)O)ccc3c2)cc1C12CC3CC(CC(C3)C1)C2` it was 13% (inactive); in that of `O=C1c2ccccc2CCc2ccccc21`, 12.1% (inactive).
The same measure, in the same setting: in the case of `O=C(CCBr)N1CCN(C(=O)CCBr)CC1` it was 10.2% (inactive).
Regarding `Nc1ccc(S(N)(=O)=O)cc1`, the efficacy is -20.5% (inactive).
For the compound `COc1cc(NS(=O)(=O)c2ccc(N)cc2)nc(C)n1`, the efficacy is -19.1% (inactive).
Same read-out and setting: under `COC(=O)c1ccc(O)cc1` stands 13.3% (inactive).
`CN1CCN(CC(=O)N2c3ccccc3C(=O)Nc3cccnc32)CC1`: the efficacy was -20.7% (inactive).
As to `CCCOc1ccc2c(c1)CC[C@@H]1[C@@H]2CC[C@]2(C)C(OC)CC[C@@H]12` (stereo not given in full), the efficacy is -11.2% (inactive).
Same read-out and setting: in the case of `CN1[C@@H]2CC(OC(=O)[C@H](CO)c3ccccc3)C[C@H]1[C@@H]1O[C@@H]12` (stereo not given in full) it was -18.3% (inactive).
In the case of `CO/N=C(/C(=O)N[C@@H]1C(=O)N2C(C(=O)[O-])=C(C[n+]3ccn4ncccc43)CS[C@H]12)c1nsc(N)n1`, the efficacy is 12.5% (inactive).
With `NCCCC[C@H](N[C@@H](CCc1ccccc1)C(=O)O)C(=O)N1CCC[C@H]1C(=O)O`, the efficacy is -19.4% (inactive).
Still for that read-out and setting: in the case of `CC(=O)OCC(=O)[C@@]1(O)[C@H](C)C[C@H]2[C@@H]3CCC4=CC(=O)C=C[C@]4(C)[C@@]3(F)[C@@H](O)C[C@@]21C` it was 26.4% (inactive).
For the compound `CC(=O)OC[C@H]1O[C@@H](OC(C)=O)[C@H](OC(C)=O)[C@@H]1OC(C)=O`, the efficacy is 18.7% (inactive).
Same read-out and setting: in the case of `C[C@H]1C[C@H](O)c2ccsc2S1(=O)=O` it was 20.1% (inactive); in that of `Cc1cc2c(cc1CC(=O)c1sccc1S(=O)(=O)Nc1onc(C)c1Cl)OCO2`, -22.3% (inactive).

For the next test the following is noted: Ebola virus entry assay, blue channel fluorescence.
Turning to `CNCc1ccccc1`, the call was inactive.
In the case of `C[N+]1(C)[C@@H]2CC(OC(=O)[C@H](CO)c3ccccc3)C[C@H]1[C@@H]1O[C@@H]12` (stereo not given in full), the call was inactive.
Same read-out and setting: in the case of `COC(=O)c1cc(Cl)c(NC(C)=O)cc1OC` it was “inactive”; in that of `CC(COc1ccccc1)NN` (stereo not given), “inactive”.
The same measure, in the same setting: under `CCCCOC(=O)c1ccc(O)cc1` stands “inactive”; under `CCCCCCOc1ccccc1C(N)=O`, “inactive”; under `COC(=O)c1cccnc1`, “inactive”.
On the same count and under the same terms, under `CC(C)(Oc1ccc(C2CC2(Cl)Cl)cc1)C(=O)O` (stereo not given) stands “inactive”; under `O=C(OOC(=O)c1ccccc1)c1ccccc1`, “inactive”.
Regarding `CCCCCCNC(=O)n1cc(F)c(=O)[nH]c1=O`, the result was inactive.
The same measure, in the same setting: under `Cc1onc(-c2c(Cl)cccc2Cl)c1C(=O)Cl` stands “inactive”; under `NS(=O)(=O)c1ccc(NC(=O)CCC(=O)O)cc1`, “inactive”; under `NCCCNCCSP(=O)(O)O`, “inactive”.
On the same count and under the same terms, in the case of `CCN1CCC[C@H]1CNC(=O)c1cc(S(N)(=O)=O)ccc1OC` it was “inactive”; in that of `C=CCn1c(=O)n([C@@H]2O[C@H](CO)[C@@H](O)[C@H]2O)c2nc(N)[nH]c(=O)c21`, “inactive”; in that of `O=S(=O)(O)c1cc(I)c(O)c2ncccc12`, “inactive”.
Same read-out and setting: in the case of `CC(CCc1ccc2c(c1)OCO2)NN` (stereo not given) it was “inactive”.
On to `COC(=O)C1=C(C)NC(C)=C(C(=O)OCCc2ccc(N3CCN(C(c4ccccc4)c4ccccc4)CC3)cc2)C1c1cccc([N+](=O)[O-])c1` (stereo not given), for which the call was inactive.
The same measure, in the same setting: under `N=C(N)N` stands “inactive”.
As for `O=C(O)CN1C(=O)c2cccc3cccc(c23)C1=O`, the outcome was inactive.
On the same count and under the same terms, in the case of `Cc1c[nH]c2ccccc12` it was “inactive”; in that of `CC(C)=CCC/C(C)=C/CC/C(C)=C/CCC(=O)OC/C=C(\C)CCC=C(C)C`, “inactive”.
On the same count and under the same terms, under `O=C1CC(c2ccc(Cl)cc2)CC(=O)N1` stands “inactive”; under `CCCCCC[C@@H](CCC)C(=O)O`, “inactive”.
The same measure, in the same setting: in the case of `CC(=O)CC/C=C(\C)CC/C=C(\C)CC/C=C(\C)CCC=C(C)C` it was “inactive”.
As for `COc1ccc(-c2ccc3cc(C(=O)O)ccc3c2)cc1C12CC3CC(CC(C3)C1)C2`, the result was inactive.
On to `O=C1c2ccccc2CCc2ccccc21`, for which the outcome was inactive.
The same measure, in the same setting: in the case of `O=C(CCBr)N1CCN(C(=O)CCBr)CC1` it was “inactive”.
On the same count and under the same terms, in the case of `Nc1ccc(S(N)(=O)=O)cc1` it was “inactive”; in that of `COc1cc(NS(=O)(=O)c2ccc(N)cc2)nc(C)n1`, “inactive”.
On the same count and under the same terms, in the case of `COC(=O)c1ccc(O)cc1` it was “inactive”; in that of `CN1CCN(CC(=O)N2c3ccccc3C(=O)Nc3cccnc32)CC1`, “inactive”; in that of `CCCOc1ccc2c(c1)CC[C@@H]1[C@@H]2CC[C@]2(C)C(OC)CC[C@@H]12` (stereo not given in full), “inactive”.
Turning to `CN1[C@@H]2CC(OC(=O)[C@H](CO)c3ccccc3)C[C@H]1[C@@H]1O[C@@H]12` (stereo not given in full), the outcome was inactive.
The same measure, in the same setting: under `CO/N=C(/C(=O)N[C@@H]1C(=O)N2C(C(=O)[O-])=C(C[n+]3ccn4ncccc43)CS[C@H]12)c1nsc(N)n1` stands “inactive”; under `NCCCC[C@H](N[C@@H](CCc1ccccc1)C(=O)O)C(=O)N1CCC[C@H]1C(=O)O`, “inactive”; under `CC(=O)OCC(=O)[C@@]1(O)[C@H](C)C[C@H]2[C@@H]3CCC4=CC(=O)C=C[C@]4(C)[C@@]3(F)[C@@H](O)C[C@@]21C`, “inactive”.
The same measure, in the same setting: in the case of `CC(=O)OC[C@H]1O[C@@H](OC(C)=O)[C@H](OC(C)=O)[C@@H]1OC(C)=O` it was “inactive”; in that of `C[C@H]1C[C@H](O)c2ccsc2S1(=O)=O`, “inactive”; in that of `Cc1cc2c(cc1CC(=O)c1sccc1S(=O)(=O)Nc1onc(C)c1Cl)OCO2`, “inactive”.
